From PubChem BioAssay (NCATS)
Inconclusive results are not listed. Entries that show only a call come without a potency. The source made the active and inactive calls. The call rests on the fitted dose curve; in most records, active means well fitted curve in the direction sought with a large enough effect; inconclusive means small, poorly fitted or top-dose-only effect, or another doubt; inactive means no such curve, though single readings can be large; an effect the other way counts as inactive or inconclusive.

Columns and labels:
[1] = biological target: Calcium and integrin-binding protein 1 (Homo sapiens) (UniProt Q99828); experiment: Primary qHTS for Identification of Calcium Integrin Binding Protein 1 (CIB1) Competitor (AID 1508620); settings: CIB1-GST / FITC-alphaIIb peptide fluorescence polarization; series mostly up to 114 µM;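 further: GST tagged CIB1 binding a fluorescein labelled alphaIIb integrin peptide tracer; top concentration of the series differs between compounds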
Outline: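 Fluorescence polarization competition: GST-tagged CIB1 (1 uM final) preincubated with compound 15 min at room temperature, then FITC-labelled alphaIIb peptide (100 nM final) added. After 15 min at room temperature, polarization read at Ex 480/Em 540.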

[2] = Primary qHTS for inhibitors of nuclear receptor binding SET domain protein 2 (NSD2) in an isogenic RCH-ACV NSD2 p.E1099K mutant (9B) (AID 1645876); settings: RCH-ACV NSD2 E1099K (9B) viability, CellTiter-Glo, 72 h; series mostly up to 44.9 µM; further: nearly all actives have a fitted effect of over 70% in size
[3] = Primary qHTS for inhibitors of nuclear receptor binding SET domain protein 2 (NSD2) in an RCH-ACV wild type WT cells (2C) (AID 1645877); settings: RCH-ACV (leukaemia line) NSD2 WT (2C) viability, CellTiter-Glo, 72 h; series mostly up to 44.9 µM; further: nearly all actives have a fitted effect of over 70% in size

Chain of Calcium and integrin-binding protein 1 (Homo sapiens) (Q99828 whole entry, looked up): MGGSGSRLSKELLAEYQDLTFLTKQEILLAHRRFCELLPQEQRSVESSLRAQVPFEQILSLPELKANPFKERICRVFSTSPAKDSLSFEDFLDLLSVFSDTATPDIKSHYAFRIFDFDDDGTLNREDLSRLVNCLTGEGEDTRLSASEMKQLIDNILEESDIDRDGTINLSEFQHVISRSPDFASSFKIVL

## Nc1nc2c(nc(Br)n2[C@@H]2O[C@@H]3COP(=O)(O)O[C@H]3[C@H]2O)c(=O)[nH]1
[1]
  Potency: inactive
[2]
  Potency: inactive
[3]
  Potency: inactive

## COc1cc2c(cc1O)C1(Cc3ccc4c(c3C1O)OCO4)[N+](C)([O-])CC2 (configuration not stated)
[1]
  Potency: inactive
[2]
  Potency: inactive

## COc1cc(C(=O)O)ccc1NC(=O)C1NC(CC(C)(C)C)C(C#N)(c2ccc(Cl)cc2F)C1c1cccc(Cl)c1F (configuration not stated)
[1]
  Potency: inactive
[2]
  Potency: inactive
